# Assay results: PubChem BioAssay (NCI)
# Compounds without any hit were thinned out: in the full panel of roughly 83,000, 20% have a hit.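 How to read the values: 0–100, growth inhibition (40 = 60% inhibited); 0, no net growth; -100 to 0, cell death (-40 = 40% of starting cells died; -100 = all dead).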 A number with no mark means an inactive call. Active and inactive are the calls of the source. How the source made its calls: active means growth percent below 10; inactive means the rest.
# What was measured:
# Test in all cases: NCI-60 one-dose screen, 48 h (100 = growth as untreated, 0 = no growth, -100 = all killed)
# Settings in all cases: 10 µM unless noted
# NCI-H23 lung = tested on: NCI-H23 lung
# NCI-H226 lung = tested on: NCI-H226 lung
# NCI-H322M lung = tested on: NCI-H322M lung
# HOP-62 NSCLC = tested on: HOP-62 NSCLC
# NCI-H460 lung = tested on: NCI-H460 lung
# HOP-92 NSCLC = tested on: HOP-92 NSCLC
# NCI-H522 lung = tested on: NCI-H522 lung
# A549/ATCC NSCLC = tested on: A549/ATCC NSCLC
# 786-0 renal = tested on: 786-0 renal
# COLO 205 colon = tested on: COLO 205 colon
# DU-145 prostate = tested on: DU-145 prostate
# K-562 leukemia = tested on: K-562 leukemia
# MALME-3M melanoma = tested on: MALME-3M melanoma
# MDA-MB-231 breast = tested on: MDA-MB-231 breast
# RXF 393 renal = tested on: RXF 393 renal
# SF-268 CNS = tested on: SF-268 CNS
# SF-295 CNS = tested on: SF-295 CNS
# SF-539 CNS = tested on: SF-539 CNS
# UACC-257 melanoma = tested on: UACC-257 melanoma
# M14 melanoma = tested on: M14 melanoma
SMILES,growth (NCI-H23 lung),growth (NCI-H226 lung),growth (NCI-H322M lung),growth (HOP-62 NSCLC),growth (NCI-H460 lung),growth (HOP-92 NSCLC),growth (NCI-H522 lung),growth (A549/ATCC NSCLC),growth (786-0 renal),growth (COLO 205 colon),growth (DU-145 prostate),growth (K-562 leukemia),growth (MALME-3M melanoma),growth (MDA-MB-231 breast),growth (RXF 393 renal),growth (SF-268 CNS),growth (SF-295 CNS),growth (SF-539 CNS),growth (UACC-257 melanoma),growth (M14 melanoma)
COc1cccc(-c2nc3sccn3c2-c2ccnc(NCCNS(=O)(=O)c3ccccc3)c2)c1,18.9%,18.7%,58.3%,36.8%,20%,21.9%,29.8%,10.3%,38.9%,21.6%,20.5%,11.1%,43.1%,58.9%,47.5%,31.9%,10.8%,66.9%,42.5%,22.5%
Cc1nc(Nc2ccc(F)c(Cl)c2)sc1C(=O)O,15.7%,26.9%,54.3%,27.3%,18.1%,-23.8% (active),-9.27% (active),12.9%,19.6%,5.72% (active),28.2%,,30.8%,-19.8% (active),15.4%,29.3%,15.2%,24.4%,4.37% (active),
CCCCN1CCCn2c1nc1c2c(=O)n(CCC)c(=O)n1CCC,104%,113%,97.7%,102%,99.6%,81.7%,76.6%,82.2%,95.8%,114%,105%,75.7%,123%,93.8%,91.3%,95.2%,102%,100%,97.4%,110%
CN(C)CCN1C(=O)c2cccc3c(N)ccc(c23)C1=O,44.3%,23.9%,58.5%,58.1%,-5.38% (active),19.9%,7.81% (active),6.47% (active),36.9%,8.15% (active),25.9%,2.08% (active),46.7%,58.3%,4.79% (active),17.5%,21.4%,19.4%,9.42% (active),34.4%
OCCN1CCN(c2nc(Nc3ccc(-c4nc5ccccc5[nH]4)cc3)c3cn[nH]c3n2)CC1,-75.6% (active),106%,-89.8% (active),-93.2% (active),-85.4% (active),-83.4% (active),-85.6% (active),-91.9% (active),-88.5% (active),-81.4% (active),-87.1% (active),,-74.2% (active),-77% (active),-93.6% (active),-80.9% (active),-96% (active),-85.4% (active),-89% (active),
N#Cc1c(N)n(CCNC(=O)c2ccccc2)c2nc3ccccc3nc12,103%,97.2%,121%,111%,117%,-17.4% (active),84.2%,105%,92%,115%,134%,87.8%,120%,112%,,106%,121%,121%,97.9%,112%
Cc1cc(N2CCN(c3ccnc4cc(Cl)ccc34)CC2)nc(NC2CCCCC2)n1,29.9%,64.4%,58.5%,29.6%,1.4% (active),20.4%,50.2%,34%,37.9%,-48.4% (active),51.5%,5.36% (active),,-3.08% (active),48.8%,47.4%,18.9%,43%,-0.92% (active),-45.1% (active)
CCCCCCN(CCCCCC)C(=N)c1ccnc2ccccc12,72.5%,89.2%,76%,100%,55.4%,57.5%,71.7%,78.4%,57%,-74.7% (active),85.1%,16.8%,76.2%,58.1%,70.3%,83.8%,,79.7%,69.9%,18.9%
CC(=O)NCC1c2c(n(C)c3c(Cl)c(Cl)ccc23)C(=O)NC1(C)C (stereo not given),90.3%,97.1%,91.9%,88.2%,96.6%,90.6%,92.8%,94.4%,100%,113%,108%,79.5%,108%,112%,90.5%,108%,89.5%,94.5%,103%,94.2%
CC(=O)O[C@H]1C(=O)[C@@]2(C)[C@H]([C@H](OC(=O)c3ccccc3)[C@]3(O)C[C@H](OC(=O)[C@H](OC(=O)CCC(=O)OC4CCC(S/N=C(N)/N=C(\N)N(C)C)CC4)[C@@H](NC(=O)c4ccccc4)c4ccccc4)C(C)=C1C3(C)C)[C@]1(OC(C)=O)CO[C@@H]1C[C@@H]2O (stereo not given in full),39.3%,75.6%,17.8%,29.7%,7.58% (active),54.9%,-25.7% (active),28.5%,33.3%,-8.92% (active),0.0949% (active),,66.8%,22.8%,10.6%,38.1%,-10.5% (active),-19.7% (active),58%,
O=C(Oc1cccnc1)c1ccsc1Nc1ccnc(C(F)(F)F)c1,35.4%,98.6%,104%,96%,105%,44.6%,44.8%,98.2%,108%,101%,108%,25.7%,84.9%,63.2%,105%,42.6%,,99.9%,76%,81.6%
CC(C)(CCCN=C(N)Nc1ccc(Cl)cc1)c1ccc(F)cc1,55.6%,95.6%,70.9%,69.2%,46.1%,28%,62%,79.6%,73.4%,-54% (active),80.1%,,64.3%,41%,88.7%,72.6%,53.1%,76.1%,86.6%,
COc1ccc(/C=C(\C#N)C(=O)Nc2cccc(Nc3nc(SC)nc(-c4cccc([N+](=O)[O-])c4)c3C#N)c2)cc1OC,88.5%,91.8%,100%,91.3%,100%,111%,97.2%,103%,106%,112%,107%,77.9%,97%,68.9%,110%,103%,97.2%,93.4%,103%,91.5%
O=[N+]([O-])c1ccccc1/C=N\NC(=S)N/N=C/c1ccccc1[N+](=O)[O-],70.1%,83.1%,63.7%,56.5%,10%,53.7%,23.2%,74.8%,74.9%,94.6%,62.1%,,19%,83%,76.3%,41%,29.8%,56.3%,83.2%,37.6%
CC(=O)c1cc2c(N)c(C(=O)Nc3cccc4ccccc34)sc2nc1C,34.6%,81.3%,45.4%,38.9%,7.21% (active),61.6%,13%,22%,31.6%,-27% (active),15.5%,,56.2%,26.2%,10.4%,56.3%,19.8%,-15% (active),59.8%,3.93% (active)
FC(F)(F)Oc1ccc2nc3nc4ccc[nH]c4cc3c2c1,64.7%,57.2%,71.6%,58.4%,46.2%,84.7%,75.3%,64.5%,46.4%,95.4%,87.7%,,93%,74.2%,76.7%,82.3%,98.2%,84.8%,103%,96.2%
